± gives the standard deviation of the averaged measurements.
Key:
DLD1 [1] = assay: cell viability (CellTiter-Glo) relative to plate median (fraction of plate median); higher = more viable cells; settings: 5 µM; treatment time 24 h; reporter: 7TFP
Outline: (§1)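 For this screen, colorectal cancer cell lines carrying stable lentiviral TCF/Wnt firefly luciferase reporters, either 7TFP or TCF4/Wnt, were seeded into 384-well plates. A day's wait of 24 h preceded addition of library compounds at a final 5 µM, which stayed on the cells for 24 h. Firefly luciferase or CellTiterGlo luminescence, read on parallel plates, was normalised to the plate median per well, and the reported value is the mean of two independent replicates.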

HCT116 = assay: as above; settings: 5 µM; treatment time 24 h; reporter: TCF4/Wnt
Outline: as §1

SW480 [2] = assay: as above; settings: 5 µM; treatment time 24 h; reporter: 7TFP
Outline: as §1

DLD1 [3] = assay: TCF/Wnt firefly luciferase reporter signal relative to plate median (fraction of plate median); higher = higher Wnt reporter signal; settings: 5 µM; treatment time 24 h; reporter: 7TFP
Outline: as §1

SW480 [4] = assay: as above; settings: 5 µM; treatment time 24 h; reporter: 7TFP
Outline: as §1

SMILES	cell viability (DLD1 [1])	cell viability (HCT116)	cell viability (SW480 [2])	TCF/Wnt firefly luciferase reporter signal (DLD1 [3])	TCF/Wnt firefly luciferase reporter signal (SW480 [4])
C=C1C2CCC3(C)C(c4ccoc4)OC(=O)CC13OC1CC(=O)C(C)(C)C(CC(=O)OC)C12C (stereo not given)	0.97 ± 0.012	0.934 ± 0.0099	0.925 ± 0.044	1.04 ± 0.12	1.09 ± 0.13
O=c1oc(CO)c(CO)c2cccc(O)c12 [8-hydroxy-3,4-bis-(hydroxymethyl)-isocumarin]	0.91 ± 0.03	0.981 ± 0.098	0.967 ± 0.038	1.09 ± 0.092	1.05 ± 0.057
COc1ccc(-c2coc3cc(OC)cc(OC)c3c2=O)cc1	1.03 ± 0.086	1.04	1.035 ± 0.0071	0.963 ± 0.11	1.04 ± 0.028
CC(=O)O[C@H]1CC[C@]2(C)C(C[C@@H](OC(C)=O)[C@]3(C)C4=CC(=O)O[C@H](c5ccoc5)[C@@]4(C)CCC23)C1(C)C (stereo partly drawn) [3-DEOXO-3beta-ACETOXYDEOXYDIHYDROGEDUNIN]	1 ± 0.057	1.14 ± 0.19	0.982 ± 0.04	1.05 ± 0.021	0.864 ± 0.09
CO[C@H]1O[C@H](CO)C(O[C@@H]2OC(C(=O)O)[C@@H](O[C@H]3O[C@H](COS(=O)(=O)O)C(O[C@@H]4OC(C(=O)O)[C@@H](O[C@H]5O[C@H](CO)C(O[C@@H]6OC(C(=O)O)[C@@H](O[C@H]7O[C@H](COS(=O)(=O)O)C(O[C@@H]8OC(C(=O)O)=C[C@H](O)C8OS(=O)(=O)O)[C@H](O)[C@H]7NC(C)=O)[C@H](O)[C@H]6O)[C@H](O)[C@H]5NC(C)=O)[C@H](O)[C@H]4O)[C@H](O)[C@H]3NC(C)=O)[C@H](O)[C@H]2O)[C@H](O)[C@H]1NC(C)=O (stereo not given in full)	0.988 ± 0.032	1.05 ± 0.1	1.025 ± 0.0071	0.977 ± 0.2	0.98 ± 0.043
CC1(C)S[C@@H]2[C@H](NC(=O)Cc3ccccc3)C(=O)N2[C@H]1C(=O)O	0.914 ± 0.0057	0.968 ± 0.025	1.02 ± 0.067	1.16 ± 0.11	0.949 ± 0.14
CN(C)CCC=C1c2ccccc2COc2ccccc21	0.994 ± 0.052	1.01 ± 0.021	0.949 ± 0.032	1.06 ± 0.028	1.07 ± 0.014
COc1cc2oc3cc(OC)c(OC)c(CC=C(C)C)c3c(=O)c2c(O)c1CC=C(C)C	1.08 ± 0.16	1 ± 0.078	1.02 ± 0.054	1.1 ± 0.19	0.968 ± 0.046
CC1(C)C(=O)C=C[C@@]2(C)C1CC(=O)[C@@]1(C)C3=CC(=O)O[C@@H](c4ccoc4)[C@]3(C)CCC12 (stereo not given in full)	0.921 ± 0.04	0.988 ± 0.045	0.977 ± 0.027	0.913 ± 0.03	0.956 ± 0.076
O=C1c2cccc(O)c2C(=O)c2c(O)cccc21	0.96 ± 0.013	0.923 ± 0.12	0.992 ± 0.054	0.958 ± 0.12	1 ± 0.051
CC(=O)OCC(CCn1cnc2cnc(N)nc21)COC(C)=O	0.9935 ± 0.0021	0.97 ± 0.04	0.9805 ± 0.0092	0.984 ± 0.052	1.025 ± 0.0071
CC(=O)O[C@H]1CC[C@]2(C)C3=CC(=O)[C@@]4(C)C(C[C@@H]5OC6(OCC(C)CC6Br)[C@@H](C)[C@@H]54)C3CC[C@H]2C1 (stereo partly drawn) [3beta-ACETOXY-23-BROMO-ISOALLOSPIROST-9 (11)-ENE-12-ONE]	1.04 ± 0.042	1.11 ± 0.092	1.03 ± 0.05	1.12 ± 0.099	1.1 ± 0.035
Cn1cnc2c1c(=O)[nH]c(=O)n2C	1.04 ± 0.028	1.16 ± 0.092	1.03 ± 0.035	1.17	1.09 ± 0.028
O=C(C1CCCCC1)N1CC(=O)N2CCc3ccccc3C2C1 (stereo not given)	0.9955 ± 0.0064	0.984 ± 0.037	0.98 ± 0.042	1.02 ± 0.034	0.918 ± 0.12
O=C(O)c1cn(-c2ccc(F)cc2)c2cc(N3CCNCC3)c(F)cc2c1=O	0.906 ± 0.012	0.949 ± 0.029	0.998 ± 0.046	1.08 ± 0.11	1.06 ± 0.1
